Rows were chosen to be rich in hits. Some 7.5% of all compounds tested hit in one or more screens of this group.
HCV inh: qHTS Assay for Inhibitors of Hepatitis C Virus (HCV); Huh7.5.1 HCVcc-Cre infection, luciferase reporter, 44 h; Potency, µM (highest dose often 41.8 µM), for the others: top-dose activity change, negative = inhibition, most hits filed as inhibitors; hit rate 3.4% among 340,000; AID 651820, 2012; further: potency means the concentration at half of the fitted maximal effect
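Reporter virus HCVcc-Cre (~0.5 moi) infects cells exposed to compound; seeding density 1,000 cells/well with 4 h settling beforehand. Luminescence, 15 sec read, taken 44 h post-infection following a 15 min RT substrate incubation.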
FMDV inh: High Throughput Screening for Foot and Mouth Disease Virus Antivirals; FMDV antiviral cell-based qHTS; Potency, µM (highest dose often 57.9 µM), inactives show at the highest dose activity change, negative = inhibition, actives largely listed as inhibitors; hit rate 1.2% among 410,000; AID 1159524, 2015; calls by dose curve; tested in HEK293T cells; further: read-out not given here; potency means the concentration at half of the fitted maximal effect; nearly all actives have a fitted effect of over 45% in size
Vaccinia Venus: qHTS for Stage-Specific Inhibitors of Vaccinia Orthopoxvirus: Venus Reporter Primary qHTS; Vaccinia virus Venus reporter expression, fluorescence; Potency, µM (highest dose often 36.5 µM), for inactives: top-dose activity change, negative = inhibition, most hits filed as inhibitors; hit rate 0.46% among 330,000; AID 720580, 2013; calls by dose curve; tested in A549 cells; further: potency means the concentration at half of the fitted maximal effect; nearly all actives have a fitted effect of over 30% in size
FBPA Giardia inh: qHTS Assay for Inhibitors of Fructose-1,6-bisphosphate Aldolase from Giardia Lamblia | A8B2U2 | purified Giardia FBPA | Potency, µM (series often up to 59.6 µM), for inactives: top-dose activity, negative = inhibition, actives largely listed as inhibitors | hit rate 0.71% among 290,000 | AID 2451, 2010; further: potency means the concentration at half of the fitted maximal effect; nearly all actives have a fitted effect of over 55% in size
Target sequence (A8B2U2 whole entry, looked up): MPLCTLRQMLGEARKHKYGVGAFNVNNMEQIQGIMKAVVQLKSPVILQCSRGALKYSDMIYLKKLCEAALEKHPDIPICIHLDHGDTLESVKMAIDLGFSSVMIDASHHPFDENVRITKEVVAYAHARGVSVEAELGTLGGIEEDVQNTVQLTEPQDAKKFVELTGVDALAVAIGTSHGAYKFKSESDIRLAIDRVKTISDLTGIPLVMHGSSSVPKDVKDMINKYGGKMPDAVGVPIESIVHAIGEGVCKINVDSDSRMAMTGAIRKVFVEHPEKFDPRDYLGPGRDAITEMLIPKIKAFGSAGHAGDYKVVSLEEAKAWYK
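Giardia FBPA (40 nM reagent) was preincubated 10 min at RT with compound (up to 57.5 uM final), then substrate plus GAPDH/TPI/NAD/arsenate coupling system with diaphorase/resazurin was added; resorufin fluorescence (525/598 nm) was read after 20 min.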
HCMV inh: qHTS Assay for inhibitors of the human cytomegalovirus (HCMV); HFF cells, HCMV-luciferase reporter, 72 h; active compounds read low; activity change, negative = inhibition, % at 57.5 µM; hit rate 4.5% among 410,000; in the data active means activity change below about -60%; inconclusive means no clear call, values can overlap the other calls; inactive means above about -39%
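Two compound doses tested in HFFs infected with HCMV-luciferase, MOI 1 PFU/cell, 72 h at 37C. Lysate luminescence read with OneGlo; data normalized against buffer-only and 10uM Salinomycin inhibitor controls.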
VACV mCherry inh: qHTS for Stage-Specific Inhibitors of Vaccinia Orthopoxvirus: mCherry Reporter Primary qHTS; hit rate 0.63% among 310,000; AID 720579, 2013; Potency, µM (highest dose often 36.5 µM), for the others: at the highest dose activity change, negative = inhibition, most hits filed as inhibitors; Vaccinia virus mCherry reporter infection, fluorescence; calls by dose curve; tested in A549 cells; further: potency means the concentration at half of the fitted maximal effect; nearly all actives have a fitted effect of over 35% in size
The depositor's hits bear a star; ! = not confirmed by another sample; [ ] = another dose, or the depositor's remark. Unless noted, the call rests on the fitted dose curve; in most records, active means well fitted curve in the direction sought with a large enough effect; inconclusive means small, poorly fitted or top-dose-only effect, or another doubt; inactive means no such curve, though single readings can be large; an effect the other way counts as inactive or inconclusive. On the % scale 0 is the no-effect control and ±100 the full control effect.

Results for CS(=O)(=O)c1ccc(Nc2nc(C(N)c3ccccc3Cl)cs2)cc1 (stereo not given) ?
FMDV inh: -18.3%; Vaccinia Venus: -13.7%; HCMV inh: -7.9; VACV mCherry inh: -7.5%

Results for Cc1ccc(NC(=O)c2cnccn2)c(OC(F)F)c1 ?
HCV inh: 12.6µM*; FMDV inh: 20.2%; FBPA Giardia inh: -7.8%; HCMV inh: -14.0

Results for CC1(C(=O)NCC2CC2)Cc2c(-c3cccc(C(F)(F)F)c3)ccnc2O1 (stereo not given) ?
FMDV inh: -23.3%; Vaccinia Venus: -20.8%; HCMV inh: -29.6; VACV mCherry inh: -15.0%

How did O=C(Nc1ccc(O)cc1)c1cc2ccccc2c(=O)s1 do in these assays?
HCV inh: inconclusive; FMDV inh: 73.7%; Vaccinia Venus: -1.2%; FBPA Giardia inh: -4.1%; HCMV inh: -70.5*; VACV mCherry inh: -9.2%

Results for O=C(NC1CCCCC1)C1CCN(S(=O)(=O)c2cccc3nonc23)CC1 ?
HCV inh: 10.5%; FMDV inh: -14.4%; Vaccinia Venus: -7.0%; FBPA Giardia inh: 9.4%; HCMV inh: 40.8; VACV mCherry inh: -13.5%

What do the screens show for `COc1cc(OC)c(/C=N/NC(N)=S)cc1Br`?
HCV inh: inconclusive; FMDV inh: -7.1%; Vaccinia Venus: 1.26µM*; FBPA Giardia inh: -28.5%; HCMV inh: -38.1; VACV mCherry inh: 1µM*

Results for CC(C)CN(CCCNC(=O)c1cc(=O)[nH]c2ccc(S(=O)(=O)N3CCCC3)cc12)CC(C)C ?
FMDV inh: -13.8%; Vaccinia Venus: -5.0%; HCMV inh: -67.7*; VACV mCherry inh: -4.2%

How did O=C(Cn1c(=S)[nH]c2ncccc2c1=O)NCCc1ccccc1 do in these assays?
FBPA Giardia inh: 1.3%; HCMV inh: inconclusive

What do the screens show for `CC(=O)C1=C(C)OC(N)=C(C#N)C1c1cccc2ccccc12` (stereo not given)?
HCV inh: -10.7%; FMDV inh: -25.3%; Vaccinia Venus: -8.2%; FBPA Giardia inh: 19.9µM*; HCMV inh: 85.0; VACV mCherry inh: -17.2%

How did CN(C)c1ccc(/C=N/N(CCC(=O)NC(C)(C)C)C2=NS(=O)(=O)c3ccccc32)cc1 do in these assays?
HCV inh: 3.4%; FMDV inh: -16.6%; Vaccinia Venus: 5.7%; FBPA Giardia inh: -4.9%; HCMV inh: -15.1; VACV mCherry inh: -22.0%

What do the screens show for `CCOC(=O)C1=C(c2ccccc2)N=c2s/c(=C\c3cccc(O)c3)c(=O)n2C1c1cccs1` (stereo not given)?
HCV inh: 31.6µM*; Vaccinia Venus: inconclusive; FBPA Giardia inh: -8.4%; HCMV inh: -29.8; VACV mCherry inh: -20.8%

How did O=C1C2C3CC4C5C3C1C5C1(SCCS1)C42 (stereo not given) do in these assays?
FMDV inh: 4.9%; Vaccinia Venus: -4.0%; HCMV inh: -87.0*; VACV mCherry inh: 9.6%

What do the screens show for `Cc1cccc(NC(c2ccc(C)s2)c2ccc3ccc(C)nc3c2O)n1` (stereo not given)?
HCV inh: inconclusive; FMDV inh: inconclusive; Vaccinia Venus: -10.2%; FBPA Giardia inh: 11.2%; HCMV inh: -94.7*; VACV mCherry inh: -13.1%

How did COc1ccc2c(c1)C(=O)N1[C@H]3c4cc(Cl)ccc4OC[C@@H]3[C@H](c3ccccc3)[C@]1(C)C(=O)N2 do in these assays?
HCV inh: inconclusive; FMDV inh: -21.9%; Vaccinia Venus: inconclusive; HCMV inh: -60.4*; VACV mCherry inh: inconclusive

What do the screens show for `Cn1c(=O)oc2cc(S(=O)(=O)NCCC(=O)Nc3ccc4c(c3)OCCO4)ccc21`?
HCV inh: 9.1%; FMDV inh: 0.4%; FBPA Giardia inh: -1.5%; HCMV inh: 9.2

Results for CC1(C)CC(=O)C(C(c2ccc(Br)cc2)C2C(=O)CC(C)(C)CC2=O)C(=O)C1 ?
HCV inh: 3.3%; FMDV inh: 6.0%; Vaccinia Venus: -12.1%; FBPA Giardia inh: 5.1%; HCMV inh: 9.9; VACV mCherry inh: inactive

Results for N=C1C(c2nc(-c3ccc(Cl)cc3)cs2)=C(O)CN1NC(=O)c1ccc(O)cc1 ?
HCV inh: 3.5%; FMDV inh: 39.3%; FBPA Giardia inh: -0.2%; HCMV inh: 0.0

How did Cc1ccc(C(=O)/C=C\NCc2ccccc2)cc1 do in these assays?
HCV inh: -15.0%; FMDV inh: 9.9%; Vaccinia Venus: -17.5%; FBPA Giardia inh: 3.4%; HCMV inh: 9.4; VACV mCherry inh: inactive

What do the screens show for `O=C(O)C1CC=CCC1C(=O)NCc1ccc(Cl)c(Cl)c1` (stereo not given)?
HCV inh: 17.8%; FMDV inh: -16.3%; Vaccinia Venus: -4.7%[7.34 µM]; HCMV inh: inconclusive; VACV mCherry inh: -8.4%[7.34 µM]

How did O=C(O)C1CCC[C@@H]2[C@@H]3CC(CN12)[C@@H]1CCCCN1C3 (stereo not given in full) do in these assays?
FMDV inh: 0.0%; FBPA Giardia inh: -9.4%

Results for CC1CC(=O)NC(=O)N1Cc1ccccc1 (stereo not given) ?
HCV inh: 10.3%; FMDV inh: 4.4%; Vaccinia Venus: -11.4%; HCMV inh: -13.4; VACV mCherry inh: -2.9%

Results for COc1ccccc1-c1c(C#N)c(N)nc2c1CCc1ccccc1-2 ?
HCV inh: inconclusive; FMDV inh: 31.6µM*; Vaccinia Venus: inconclusive; FBPA Giardia inh: -24.8%; HCMV inh: 17.1; VACV mCherry inh: inconclusive

What do the screens show for `CCOC(=O)C1=C(C)C(c2cccc(Oc3ccccc3)c2)NC(=S)N1` (stereo not given)?
HCV inh: inconclusive; FMDV inh: 28.2µM*; Vaccinia Venus: -9.9%; FBPA Giardia inh: 5.0%; HCMV inh: inconclusive; VACV mCherry inh: -11.2%

What do the screens show for `CCN(CC)S(=O)(=O)c1cccc(C(=O)NCc2ccccc2)c1`?
HCV inh: -0.9%; FMDV inh: 9.0%; Vaccinia Venus: -8.4%; FBPA Giardia inh: -0.7%; HCMV inh: -21.5; VACV mCherry inh: -9.0%

How did Cc1ccc(C)c(NC(=O)CN2C(=O)CCc3ccccc32)c1 do in these assays?
FMDV inh: -5.2%; Vaccinia Venus: -8.2%[7.34 µM]; HCMV inh: 22.3; VACV mCherry inh: -14.6%[7.34 µM]

What do the screens show for `CNC(=S)N/N=C/c1cn(Cc2ccc(F)cc2)c2ccccc12`?
HCV inh: 31.6µM*; FMDV inh: inconclusive; Vaccinia Venus: inconclusive; FBPA Giardia inh: 4.2%; HCMV inh: 23.1; VACV mCherry inh: 3.16µM*

Results for COc1ccc(NC(=O)c2cc(-c3ccco3)on2)cc1OC ?
HCV inh: 11.2µM*; FMDV inh: -1.9%; Vaccinia Venus: -9.3%; FBPA Giardia inh: 12.3%; HCMV inh: -3.4; VACV mCherry inh: -7.4%
